Inconclusive results are not listed. A call without a number means that no potency is given here. The source made the active and inactive calls. Calls follow the shape of the dose curve; as a rule, active = well fitted curve in the direction sought with a large enough effect in the repeat runs; inconclusive = weak or mixed curves; inactive = no such curve, though single readings can be large; an effect the other way counts as inactive or inconclusive.
Tests used:
[1] = Caspase-3/7 induction in CHO-K1 cells by small molecules, qHTS assay (AID 1346980); also: nearly all actives have a fitted effect of over 15% in size
How it was run: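 Wild-type CHO-K1 cells exposed to compounds for 17hr at 37 C, 5% CO2. Caspase-3/7 activity then measured by Caspase-Glo 3/7 luminescence after 30min at room temperature.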

[2] = Caspase-3/7 induction in HepG2 cells by small molecules, qHTS cell viability counter screen (AID 1346981); also: nearly all actives have a fitted effect of over 30% in size; also: potency is read from the fitted curve at half-maximal effect
How it was run: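 Wild-type HepG2 cells, 2,000/well, settled 5 hr at 37 C, 5% CO2 before compound addition. Viability read by CellTiter-Fluor fluorescence, reagent added after 16 hr compound exposure, then 1 hr at 37C, in the same wells as the caspase read.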

[3] = biological target: Nuclear receptor subfamily 1 group I member 2 (Homo sapiens) (UniProt O75469); experiment: Human pregnane X receptor (PXR) small molecule agonists, qHTS assay (AID 1346982); also: nearly all actives have a fitted effect of over 35% in size; also: potency is read from the fitted curve at half-maximal effect
Sequence of Nuclear receptor subfamily 1 group I member 2 (Homo sapiens) (O75469 whole entry, looked up): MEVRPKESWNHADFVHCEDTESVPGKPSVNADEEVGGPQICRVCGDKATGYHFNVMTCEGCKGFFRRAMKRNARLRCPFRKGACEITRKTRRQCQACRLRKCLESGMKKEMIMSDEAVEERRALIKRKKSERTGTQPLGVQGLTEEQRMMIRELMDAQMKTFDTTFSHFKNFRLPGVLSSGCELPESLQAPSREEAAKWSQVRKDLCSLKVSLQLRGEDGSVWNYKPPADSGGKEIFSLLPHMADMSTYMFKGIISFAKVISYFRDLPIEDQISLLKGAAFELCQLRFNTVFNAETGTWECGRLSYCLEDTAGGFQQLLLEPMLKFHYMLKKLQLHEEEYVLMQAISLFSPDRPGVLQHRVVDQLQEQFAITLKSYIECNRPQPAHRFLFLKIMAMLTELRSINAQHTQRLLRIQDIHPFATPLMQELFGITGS
How it was run: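 PXR-Luc HepG2 reporter cells (CYP3A4-driven luciferase) in 5% charcoal-stripped FBS medium, plated 5 h before compound addition, then treated 24 h at 37C. Luciferase read by ONE-Glo luminescence after 30 min at room temperature.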

[4] = biological target: Cytochrome P450 2D6 (Homo sapiens) (UniProt P10635); experiment: Cytochrome P450 Family 2 Subfamily D Member 6 (CYP2D6) small molecule antagonists: luciferase reporter qHTS assay (AID 1671196); also: nearly all actives have a fitted effect of over 50% in size; also: potency is read from the fitted curve at half-maximal effect
Sequence of Cytochrome P450 2D6 (Homo sapiens) (P10635 whole entry, looked up): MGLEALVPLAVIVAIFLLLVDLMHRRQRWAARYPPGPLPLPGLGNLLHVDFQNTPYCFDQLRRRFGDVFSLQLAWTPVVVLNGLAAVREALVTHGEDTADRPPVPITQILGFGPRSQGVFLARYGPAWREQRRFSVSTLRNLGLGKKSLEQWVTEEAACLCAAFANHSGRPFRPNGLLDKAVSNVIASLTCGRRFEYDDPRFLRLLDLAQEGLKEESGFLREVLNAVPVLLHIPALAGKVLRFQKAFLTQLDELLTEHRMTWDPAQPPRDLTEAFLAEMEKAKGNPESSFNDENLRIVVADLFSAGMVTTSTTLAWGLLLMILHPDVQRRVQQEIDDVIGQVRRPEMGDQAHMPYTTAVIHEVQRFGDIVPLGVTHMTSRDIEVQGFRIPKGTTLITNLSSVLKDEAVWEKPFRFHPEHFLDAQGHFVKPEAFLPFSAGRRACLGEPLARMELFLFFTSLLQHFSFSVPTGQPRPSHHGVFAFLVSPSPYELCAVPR
How it was run: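 Cell-free P450-Glo system: CYP2D6 with proluciferin substrate was pre-incubated with compound for 10 min, then reacted with NADPH regeneration for 1 h at room temperature. Luciferin product was detected after 20 min, and data were reported as relative luminescence units.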

[5] = biological target: Cytochrome P450 2C19 (Homo sapiens) (UniProt P33261); experiment: Cytochrome P450 Family 2 Subfamily C Member 19 (CYP2C19) small molecule antagonists: luciferase reporter qHTS assay (AID 1671197); also: nearly all actives have a fitted effect of over 65% in size; also: potency is read from the fitted curve at half-maximal effect
Sequence of Cytochrome P450 2C19 (Homo sapiens) (P33261 whole entry, looked up): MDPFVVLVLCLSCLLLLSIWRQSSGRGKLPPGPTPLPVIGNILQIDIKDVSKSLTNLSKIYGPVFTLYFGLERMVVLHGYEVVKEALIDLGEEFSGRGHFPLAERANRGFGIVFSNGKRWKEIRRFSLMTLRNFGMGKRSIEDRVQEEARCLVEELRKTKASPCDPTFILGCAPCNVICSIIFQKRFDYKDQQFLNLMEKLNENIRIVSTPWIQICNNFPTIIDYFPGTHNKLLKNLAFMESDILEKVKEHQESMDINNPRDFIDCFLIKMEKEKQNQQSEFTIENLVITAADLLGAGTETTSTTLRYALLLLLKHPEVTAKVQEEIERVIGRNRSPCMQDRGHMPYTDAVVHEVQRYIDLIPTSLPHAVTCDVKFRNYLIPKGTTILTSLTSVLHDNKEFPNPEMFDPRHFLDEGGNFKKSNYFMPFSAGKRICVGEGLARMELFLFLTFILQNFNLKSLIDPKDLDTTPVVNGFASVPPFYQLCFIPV
How it was run: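 P450-Glo CYP2C19 system: enzyme-substrate mix with compound 10 min at room temperature, then NADPH regeneration solution, 1 h at 37C. Proluciferin-to-luciferin conversion detected by luminescence after 20 min with detection reagent; ketoconazole as positive control.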

[6] = Caspase-3/7 induction in CHO-K1 cells by small molecules, qHTS cell viability counter screen (AID 1346979); also: nearly all actives have a fitted effect of over 35% in size; also: potency is read from the fitted curve at half-maximal effect
How it was run: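 To flag cytotoxic compounds, treated CHO-K1 wild-type cells were given CellTiter-Fluor at 16hr and read fluorescently after 1hr at 37C; the caspase-3/7 luminescence was measured in these same wells.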

[7] = biological target: Nuclear receptor subfamily 1 group I member 2 (Rattus norvegicus) (UniProt Q9R1A7); experiment: Rat pregnane X receptor (rPXR) activation by small molecules, qHTS assay (AID 1346983); details: rPXR luciferase reporter cells, One-Glo luminescence, 24 h; max activation: active compounds read high; also: nearly all actives have a fitted effect of over 20% in size
Sequence of Nuclear receptor subfamily 1 group I member 2 (Rattus norvegicus) (Q9R1A7 whole entry, looked up): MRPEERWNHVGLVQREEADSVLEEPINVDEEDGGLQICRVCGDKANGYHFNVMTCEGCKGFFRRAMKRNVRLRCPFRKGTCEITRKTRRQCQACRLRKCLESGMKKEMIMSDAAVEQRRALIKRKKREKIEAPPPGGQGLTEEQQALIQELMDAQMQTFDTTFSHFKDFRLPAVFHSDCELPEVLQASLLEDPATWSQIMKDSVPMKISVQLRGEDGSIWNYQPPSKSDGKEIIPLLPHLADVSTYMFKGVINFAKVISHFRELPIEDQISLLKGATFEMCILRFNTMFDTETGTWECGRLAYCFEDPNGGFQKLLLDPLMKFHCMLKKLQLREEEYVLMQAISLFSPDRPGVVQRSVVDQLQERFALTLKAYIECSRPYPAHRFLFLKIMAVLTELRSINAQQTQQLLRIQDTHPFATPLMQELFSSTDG
How it was run: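 Cell-based rPXR activation assay: rPXR cells, 2,000 per well, rested 5hr at 37 C, then exposed to compounds in DMSO for 24 hr at 37 C. Luciferase activity read by One-Glo luminescence after 30 min at room temperature.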

[8] = biological target: Nuclear receptor subfamily 1 group I member 2 (Homo sapiens) (UniProt O75469); experiment: CYP3A4 induction through human pregnane X receptor (PXR) by small molecules, qHTS assay (AID 1346984); also: nearly all actives have a fitted effect of over 40% in size
How it was run: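 DPX-2 HepG2 cells carrying a PXR response element and CYP3A4-promoter luciferase construct, treated with compounds 24 hr at 37C. Then P450-Glo CYP3A4 Luciferin-IPA substrate (3uM final) for 3 hr at 37C, One-Glo added, luminescence read.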

[9] = biological target: Nuclear receptor subfamily 1 group I member 2 (Homo sapiens) (UniProt O75469); experiment: Human pregnane X receptor (PXR) activation by small molecules, qHTS assay (AID 1346985); also: nearly all actives have a fitted effect of over 40% in size
How it was run: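 DPX-2 cells (HepG2 co-transfected with a PXR response element and a CYP3A4-promoter luciferase construct) were seeded at 2,000 per well, rested 5 hr at 37C, then exposed to DMSO-dissolved compounds for 24 hr. Activation was read as luciferase luminescence.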

C/C=C(/C(=C/C)c1ccc(OC(C)=O)cc1)c1ccc(OC(C)=O)cc1
Potency [1]: inactive
Potency [2]: inactive
Potency [3]: inactive
Potency [4]: inactive
Potency [5]: 17.4 µM (active)

CC(C)(C)Cl
Potency [6]: inactive
Potency [1]: inactive
Potency [2]: inactive
Potency [4]: inactive
Potency [5]: inactive

COc1cc2nc(N(C)CCCNC(=O)C3CCCO3)nc(N)c2cc1OC (centres undefined)
Potency [6]: 21.1 µM (active)
Potency [1]: inactive
Potency [2]: inactive
max activation [7]: -4.32% (inactive)
Potency [8]: inactive
Potency [9]: inactive
Potency [5]: inactive

CCOC(=O)C1=C[C@]2(CC)CCCN3CCc4c(n1c1ccccc41)[C@@H]32
Potency [1]: inactive
Potency [2]: inactive
Potency [3]: 2.37 µM (active)
Potency [4]: 2.75 µM (active)
Potency [5]: inactive

C[C@H](CCC(=O)O)[C@H]1CC[C@H]2[C@@H]3CC[C@@H]4C[C@H](O)CC[C@]4(C)[C@H]3C[C@H](O)[C@]12C
Potency [1]: inactive
Potency [2]: 54.6 µM (active)

CCCCCCCCCCCC(=O)OC[C@@H](O)[C@H]1OC[C@H](OCCO)[C@H]1OCCO
Potency [6]: inactive
Potency [1]: inactive
Potency [2]: inactive
Potency [4]: inactive
Potency [5]: inactive
